Source: PubChem
The entries come from a sample that favours hits as a whole.
LmPK inh: blocks Leishmania mexicana pyruvate kinase activity; purified LmPK, Kinase-Glo ATP luminescence, 1 h; Potency, µM (highest dose often 57.5 µM), inactives show at the highest dose activity change, negative = inhibition, actives largely listed as inhibitors; actives 0.37% (n = 290,000); note: potency is the fitted concentration of half-maximal effect; % is set by controls: 0 for no effect and ±100 for the full control effect
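In 50 mM imidazole pH 7.2 with 7 mM MgCl2, LmPK (0.1 nM) turned over PEP (0.5 mM) and ADP (0.1 mM) for 1 h at room temperature. Luciferase read-out of ATP.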
Cycloheximide cs: affects cycloheximide protein synthesis inhibition readout, counter-screen. cell reporter, cycloheximide protein synthesis inhibition counterscreen. max response, %. actives 12% (n = 300,000); in the data active = max response mostly above about 13%, no sharp cut-off; inactive = mostly below about 14%; note: read at 38.3 µM for the half of the compounds with a filed dose; 0% is about no effect
Giardia FBPA inh: inhibitors of Giardia lamblia fructose-1,6-bisphosphate aldolase | A8B2U2 | purified Giardia FBPA | Potency, µM (doses to about 59.6 µM), without a hit: top-dose activity, negative = inhibition, actives largely listed as inhibitors | actives 0.71% (n = 290,000) | AID 2451; note: potency is the fitted concentration of half-maximal effect; % is set by controls: 0 for no effect and ±100 for the full control effect; nearly all actives have a fitted effect of over 55% in size
Target sequence (A8B2U2 whole entry, looked up): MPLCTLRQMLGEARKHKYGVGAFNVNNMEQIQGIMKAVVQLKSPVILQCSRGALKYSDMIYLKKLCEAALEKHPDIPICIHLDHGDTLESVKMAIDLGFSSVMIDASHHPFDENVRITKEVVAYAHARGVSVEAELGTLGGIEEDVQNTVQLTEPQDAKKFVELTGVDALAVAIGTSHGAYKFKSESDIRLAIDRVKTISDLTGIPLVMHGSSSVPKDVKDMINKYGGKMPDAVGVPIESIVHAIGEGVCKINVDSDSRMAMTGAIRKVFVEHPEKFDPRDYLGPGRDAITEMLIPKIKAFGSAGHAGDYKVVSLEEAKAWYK
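Giardia FBPA (40 nM reagent) was preincubated 10 min at RT with compound (up to 57.5 uM final), then substrate plus GAPDH/TPI/NAD/arsenate coupling system with diaphorase/resazurin was added; resorufin fluorescence (525/598 nm) was read after 20 min.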
TbPYK inhibitor: inhibitors of Trypanosoma brucei pyruvate kinase. Q57TT1. Potency, µM (top dose mostly 76.8 µM), for the others: at the top dose activity, negative = inhibition, actives largely listed as inhibitors. AID 624173. TbPYK enzyme, Kinase-Glo Plus ATP luminescence, 45 min. actives 0.12% (n = 410,000); note: potency is the fitted concentration of half-maximal effect; % is set by controls: 0 for no effect and ±100 for the full control effect; nearly all actives have a fitted effect of over 50% in size
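ADP (130 uM final) triggers the TbPYK reaction after compound addition; incubation is 45 min at room temperature. Kinase-Glo Plus is then added and luminescence imaged. Normalized data are fitted to concentration-effect curves.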
Shiga inhibitor: Shiga toxin inhibition; inhibition, % at 38.7 µM; actives 9.2% (n = 290,000); Vero cells, Shiga toxin protein synthesis inhibition reporter; in the data active = inhibition mostly above about 28%, no sharp cut-off; inactive = mostly below about 43%; note: 0% is about no effect
Sm TGR block: blocks Schistosoma mansoni thioredoxin glutathione reductase. Q962Y6. purified TGR, DTNB reduction, TNB absorbance 405 nm. Potency, µM (highest dose often 114 µM), inactives show at the top dose activity change, negative = inhibition, actives largely listed as inhibitors. actives 3% (n = 360,000); note: potency is the fitted concentration of half-maximal effect; % is set by controls: 0 for no effect and ±100 for the full control effect; nearly all actives have a fitted effect of over 60% in size
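TGR 20 nM + NADPH 100 uM (dispensed conc.), cpd preinc 15 min RT; start with NADPH (500 uM addition) then DTNB (15 mM addition). Kinetic TNB absorbance, 405 nm filter. Four-parameter Hill fit across titration.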
* hit, by the source's call; ? = inconclusive; . = no result shown. Unless noted, calls come from the whole dose curve; as a rule, active = well fitted curve in the direction sought with a large enough effect; inconclusive = small, poorly fitted or top-dose-only effect, or another doubt; inactive = no such curve, though single readings can be large; an effect the other way counts as inactive or inconclusive.

SMILES	LmPK inh	Cycloheximide cs	Giardia FBPA inh	TbPYK inhibitor	Shiga inhibitor	Sm TGR block
CC1C(=O)N(Cc2cn(Cc3ccco3)nn2)CCS(=O)(=O)N1Cc1ccc(-c2ccncc2)cc1 (stereo not given)	.	.	.	0%	.	.
Cc1ccc(C)c(N2CCN(C(=O)CCS(=O)(=O)c3ccc4c(c3)CCN4C(=O)C3CC3)CC2)c1	8%	-3	.	-1%	-1	-6%
CNC(=O)c1cc(C)c(-c2ccccc2)s1	0%	46*	0%	-12%	35	-5%
COc1cccc(C(O)c2nc(-c3cccc(C(C)C)c3)cs2)c1 (stereo not given)	.	.	.	0%	.	.
Cc1[nH]c2ccccc2c1C1=NNC(=Nc2ccc(F)cc2)SC1	-1%	-4	-13%	?	-4	2%
Cc1ccc(-n2nc3ccc(NC(=O)c4cccc([N+](=O)[O-])c4C)cc3n2)cc1	4%	28*	0%	4%	52	-16%
COc1cc(NC(=O)c2cc([N+](=O)[O-])ccc2NC(=O)CN2CCN(c3ccccn3)CC2)cc(OC)c1	-8%	-1	.	4%	-5	2%
CC(C)CNc1ncnc2c1ncn2[C@H]1CN(CCN2CCOCC2)C[C@@H](CO)O1	.	.	.	-6%	.	.
Cc1cc(C)c(NC(=O)CS(=O)CC(=O)Nc2ccc(-n3cnnn3)c(C)c2)c(C)c1 (stereo not given)	2%	-2	16%	-2%	-2	-11%
CC(=O)c1ccc(N2CCN(S(=O)(=O)c3cccc(S(=O)(=O)N4CCOCC4)c3)CC2)cc1	2%	-5	-4%	1%	-20	-2%
COc1ccccc1CNC(=O)c1ccc(CSc2nc3ccncc3n2Cc2ccccc2C)cc1	.	.	.	-4%	.	2%
O=C(Oc1ccc(/C=N/NC(=O)c2ccccn2)cc1)c1ccc(Br)cc1	.	.	.	-4%	.	.
O=[N+]([O-])c1cccc(N/N=C/c2cccc3ccccc23)c1	0%	30*	-1%	-4%	42*	1%
O=C(NCc1ccco1)c1cc(-c2ccccc2)nc2ccccc12	3%	24*	1%	-4%	53	31%
CCn1c(SCC(=O)Nc2ccc3c(c2)oc2ccccc23)nnc1-c1ccc(N)cc1	-7%	35*	0%	0%	39	2%
N#Cc1cc(Sc2ccccn2)c(Sc2ccccn2)cc1C#N	9%	-3	-5%	-23%	-10	0%
CCCC1CCC(c2ccc(OCC)cc2)=CC1=O (stereo not given)	1%	43*	0%	3%	34*	2%
O=C(Nc1ncc(Cc2cccc(Cl)c2)s1)c1cccs1	-1%	54*	.	9%	126*	-22%
CC(=O)c1cc(-c2ccccc2)n(CC(=O)NCc2ccccc2C)c1C	.	.	.	1%	.	1%
O=C(NC1CCCCCC1)c1ccc(CS(=O)(=O)Cc2ccccc2F)o1	4%	-2	.	-8%	-5	22µM*
O=C(Nc1ccc2c(c1)OCO2)N1CCN(c2ccccc2Cl)CC1	8%	52*	-18%	-8%	85*	-2%
COC(=O)c1ccccc1NC1=C/C(=N\S(=O)(=O)c2ccc(C(=O)O)cc2)c2ccccc2C1=O	-4%	3	1µM*	-5%	17	14µM*
COc1ccc(NC(=O)CC(c2ccccc2)c2ccco2)cc1 (stereo not given)	3%	15	-22%	-10%	31	40µM*
COc1ccc(NC(=O)c2oc3ccccc3c2NC(=O)C2CC2)cc1OC	1%	7	-10%	-2%	34	2%
COc1ccc(/C(O)=C2/C(=O)C(=O)N(CCN(C)C)C2c2ccc(C)cc2)cc1Cl (stereo not given)	0%	-1	22%	-7%	32	-20%
SMILES	LmPK inh	Cycloheximide cs	Giardia FBPA inh	TbPYK inhibitor	Shiga inhibitor	Sm TGR block
Clc1ccc(CSc2nnc(-c3ccncc3)s2)cc1	-2%	4	-2%	1%	-11	9%
O=C(N/N=C1\CC(c2ccccc2)Oc2ccccc21)c1ccc(O)cc1 (stereo not given)	-5%	40*	4%	7%	118*	-2%
Cc1ccc(-c2csc(N(CC3CCCO3)C(=O)c3ccco3)n2)cc1 (stereo not given)	1%	23*	-4%	-1%	40*	15%
COc1ccc2cc3cc(C(=O)NCCCN4CCc5ccccc5C4)sc3nc2c1	3%	35*	?	0%	71*	-3%
Cc1cccc(NC(=O)c2sc(C)nc2C)c1	-28%	50*	0%	-3%	84*	-8%
CCN(CC)CCOC(=O)c1ccc(N=CC2=C(O)CC(C)(C)CC2=O)cc1	.	.	.	4%	.	.
Cc1ccc(-c2cc(C(=O)N3CCN(c4ncccn4)CC3)c3ccccc3n2)cc1	-7%	49*	7%	2%	53	5%
Brc1cccc(Nc2nc(-c3cccnc3)cs2)c1	0%	25*	-4%	-3%	.	-21%
O=[N+]([O-])c1ccc(Nc2ccccn2)c([N+](=O)[O-])c1	2%	14	0%	-3%	-2	-14%
C/C(=N/Nc1ccc(C)cc1)C1(C)N(O)C(C)(C)C(c2ccco2)=[N+]1[O-] (stereo not given)	-29%	17*	-19%	-7%	36	10µM*
Cc1nn(-c2ccc(N3CCOCC3)nn2)c(C)c1CCC(=O)Nc1ccccc1	-2%	26*	.	11%	20	?
Cc1ccc(N2C(=O)C3CCCN3C2=S)cc1C (stereo not given)	-7%	16*	-1%	16%	28	10%
O=C1/C(=C/c2ccco2)CCC1C1CCCC1 (stereo not given)	-8%	53*	1%	-3%	127*	50µM*
CCc1ccc(OCC(=O)O/N=C(\N)c2ccncc2)c(Br)c1	-9%	46*	.	-8%	85*	1%
CCC(=O)n1nc(-c2ccco2)nc1SCc1ccccc1	-3%	35*	-11%	5%	32*	8.9µM*
CN(C)CCNc1oc(COc2ccc(Cl)cc2Cl)nc1C#N	3%	0	-11%	0%	-12	?
O=C(O)CCn1cc(/C=C/C(=O)c2ccc(Cl)cc2)c(-c2ccc(Br)cc2)n1	5%	1	0%	3%	-15	?
Cc1ccc(OCCSCc2nc3ccccc3[nH]2)cc1	3%	-3	0%	-8%	-6	1%
c1cnn2c(-c3ccc4c(c3)CCO4)cnc2c1	.	.	.	1%	.	.
Cc1cc2oc(C(=O)Nc3c(C(=O)Nc4ccccc4)oc4ccccc34)cc(=O)c2cc1C	.	.	.	-14%	.	-3%
CCCOc1cccc(-c2cc(C(=O)NN)c3ccccc3n2)c1	0%	7	-4%	-5%	18	-10%
c1ccc(SCc2nc3ccccc3[nH]2)cc1	-21%	41*	4%	3%	163*	14%
COc1cccc(NC(=O)Cc2nc(-c3ccccc3)sc2-c2ccc(C)cc2)c1	4%	28*	-16%	1%	51*	0%
O=C(Nc1ccc2c(c1)OCCO2)c1ccc(S(=O)(=O)N2CCCCC2)cc1	0%	33*	-2%	-1%	64	-1%
CCCN1CCN(C(=O)C(NC(=O)c2ccco2)C(C)C)CC1 (stereo not given)	1%	-4	5%	2%	27	4%
CC(C)(CNC(=O)c1sc2cc(Cl)ccc2c1Cl)N1CCOCC1	.	.	.	1%	.	2%
CC(C)C1Oc2ccccc2C(=O)N(CC(=O)c2ccc3c(c2)OCCO3)C1=O (stereo not given)	3%	47*	.	3%	92*	0%
